Measured values reported in PubChem BioAssay (NCI).
This is part of a sample that, as a whole, favours compounds with a hit. Of some 79,000 tested, about 15% had one in any assay. Active and inactive are the calls of the source. No stated cut-off is given here; in the data, active means growth inhibition above about 70%; inactive means the rest.

Experiments:
[1] = NCI Yeast Anticancer Drug Screen. Data for the rad52 strain (AID 147);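 further: 0% = growth of vehicle-treated control cultures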; conditions: S. cerevisiae rad52 mutant growth inhibition, active compounds read high
Summary of the method: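 Compounds are applied to a genetically defined yeast strain lacking normal DNA damage repair, and inhibition of growth is expressed relative to cultures given vehicle only.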

[2] = NCI Yeast Anticancer Drug Screen. Data for the wt1 strain (AID 149);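 further: 0% = growth of vehicle-treated wt1 cultures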; conditions: S. cerevisiae wt1 strain (SPY 50644) growth inhibition, active compounds read high
Summary of the method: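 Yeast wt1 strain exposed to compounds; growth inhibition measured relative to vehicle-treated controls.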

[3] = NCI Yeast Anticancer Drug Screen. Data for the rad50EPP+ strain (AID 151);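 further: 0% = growth of vehicle-treated control cultures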; conditions: S. cerevisiae rad50 mutant strain, active compounds read high
Summary of the method: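 Compounds were applied to the rad50EPP+ yeast strain, which bears a defined DNA repair alteration, and growth inhibition was determined relative to vehicle-treated cultures.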

[4] = NCI Yeast Anticancer Drug Screen. Data for the mgt1 strain (AID 153); conditions: S. cerevisiae mgt1 mutant growth inhibition, active compounds read high
Summary of the method: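 Strain: mgt1 yeast, one of a set carrying defined DNA damage repair or cell cycle control alterations. Compound-treated growth compared with vehicle.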

[5] = NCI Yeast Anticancer Drug Screen. Data for the rad50 strain (AID 155);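 further: 0% = growth of vehicle-only cultures of the same strain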; conditions: S. cerevisiae rad50 strain growth inhibition, active compounds read high
Summary of the method: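 Yeast carrying a defined DNA repair defect were exposed to test compounds, and growth was compared with vehicle-treated controls to give percent inhibition.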

[6] = NCI Yeast Anticancer Drug Screen. Data for the mec2-1 strain (AID 157); conditions: S. cerevisiae mec2-1 strain, active compounds read high
Summary of the method: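 Strain: mec2-1 (DNA repair/cell cycle alteration). Compound exposure, then growth measured; inhibition expressed relative to vehicle.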

[7] = NCI Yeast Anticancer Drug Screen. Data for the rad14 strain (AID 159);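 further: 0% = growth of vehicle-treated control cultures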; conditions: S. cerevisiae rad14 strain growth inhibition, active compounds read high
Summary of the method: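 Yeast cells carrying a defined DNA-repair defect were exposed to compounds, and growth inhibition was calculated relative to vehicle-treated control cultures.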

[8] = NCI Yeast Anticancer Drug Screen. Data for the sgs1 mgt1 strain (AID 161);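 further: 0% = growth of cultures given vehicle only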; conditions: S. cerevisiae sgs1 mgt1 strain, active compounds read high
Summary of the method: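 Genetically altered yeast, compound exposure, growth inhibition relative to vehicle.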

[9] = NCI Yeast Anticancer Drug Screen. Data for the CLN2oe strain (AID 163);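 further: 0% = growth of vehicle-only control cultures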; conditions: S. cerevisiae CLN2oe strain, active compounds read high
Summary of the method: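 Growth of a genetically modified yeast strain is measured after compound exposure and compared with cultures given vehicle alone.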

[10] = NCI Yeast Anticancer Drug Screen. Data for the cln2 rad14 strain (AID 165);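 further: 0% = growth equal to vehicle treated cultures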; conditions: S. cerevisiae cln2 rad14 strain, active compounds read high
Summary of the method: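 Compounds are applied to the cln2 rad14 yeast strain, and growth is then compared with that of vehicle-treated cultures to give inhibition.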

[11] = NCI Yeast Anticancer Drug Screen. Data for the bub3 strain (AID 167); conditions: S. cerevisiae bub3 mutant strain, active compounds read high
Summary of the method: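 Compounds were applied to a genetically altered yeast strain carrying a cell-cycle control defect. Growth inhibition was scored against vehicle-treated controls.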

[12] = NCI Yeast Anticancer Drug Screen. Data for the wt2 strain (AID 169);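 further: 0% = growth of vehicle-treated yeast cultures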; conditions: S. cerevisiae wt2 strain growth inhibition, active compounds read high
Summary of the method: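 This strain belongs to a panel of yeast strains with defined genetic alterations in DNA damage repair or cell cycle control. Compounds are applied, and growth inhibition is measured against vehicle-treated cultures.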

[13] = NCI Yeast Anticancer Drug Screen. Data for the mlh1 strain (AID 171);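 further: 0% = growth of vehicle-treated control cultures of the same strain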; conditions: S. cerevisiae mlh1 strain growth inhibition, active compounds read high
Summary of the method: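 Growth of the mutant yeast strain after compound exposure, expressed as inhibition relative to vehicle-only controls.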

[14] = NCI Yeast Anticancer Drug Screen. Data for the sgs1 strain (AID 173);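 further: 0% = growth of vehicle-only control cultures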; conditions: S. cerevisiae sgs1 mutant, active compounds read high
Summary of the method: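 Growth of a yeast strain bearing a defined genetic alteration is measured after compound treatment. Inhibition is expressed relative to vehicle-only controls.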

[15] = NCI Yeast Anticancer Drug Screen. Data for the mlh1 rad18 strain (AID 175); conditions: S. cerevisiae mlh1 rad18 strain growth inhibition, active compounds read high
Summary of the method: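 Read-out is yeast growth inhibition, calculated against vehicle-only controls. The compound was applied to a strain engineered with DNA damage repair alterations.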

[16] = NCI Yeast Anticancer Drug Screen. Data for the rad18 strain (AID 177); conditions: S. cerevisiae rad18 mutant growth inhibition, active compounds read high
Summary of the method: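 Growth of the mutant yeast strain after compound exposure, normalised to vehicle-only cultures.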

[17] = at 5.0 µM (retest, dose inferred, filed as 0.5)
[18] = at 50.0 µM (retest, dose inferred, filed as 5.0)

Measured: growth inhibition

S=C(S)NN1CCOCC1
active: [1]; at 1.2 µM 84% | [3]; at 1.2 µM 96% | [3]; at 3.7 µM 80% | [3]; at 11.0 µM 86% | [3]; at 33.0 µM 84% | [3]; at 100.0 µM 89% | [5]; at 1.2 µM 87% | [5]; [17] 89% | [5]; at 50.0 µM 85.2% | [6]; at 1.2 µM 80% | [6]; at 50.0 µM 97.8% | [8]; [17] 92% | [8]; [18] 91% | [8]; at 50.0 µM 77.2% | [10]; [17] 83% | [10]; at 50.0 µM 87.5% | [11]; [17] 85% | [11]; [18] 70% | [11]; at 50.0 µM 96% | [13]; at 100.0 µM 72% | [14]; at 1.2 µM 84% | [15]; [17] 94% | [15]; [18] 92% | [15]; at 50.0 µM 86.8% | [16]; at 1.2 µM 87% | [16]; at 100.0 µM 72%
inactive: [1]; at 3.7 µM 68% | [1]; at 11.0 µM 35% | [1]; at 33.0 µM 38% | [1]; at 100.0 µM 50% | [2]; at 1.2 µM 43% | [2]; at 3.7 µM 29% | [2]; at 11.0 µM 35% | [2]; at 33.0 µM 51% | [2]; at 100.0 µM 60% | [4]; at 1.2 µM 52% | [4]; at 3.7 µM 39% | [4]; at 11.0 µM 30% | [4]; at 33.0 µM 21% | [4]; at 100.0 µM 18% | [5]; at 3.7 µM 57% | [5]; at 11.0 µM 29% | [5]; at 33.0 µM 23% | [5]; [18] 66% | [5]; at 100.0 µM 28% | [6]; at 3.7 µM 60% | [6]; [17] 65% | [6]; at 11.0 µM 32% | [6]; at 33.0 µM 28% | [6]; [18] -4% | [6]; at 100.0 µM 35% | [7]; at 1.2 µM 33% | [7]; at 3.7 µM 36% | [7]; at 11.0 µM 34% | [7]; at 33.0 µM 42% | [7]; at 100.0 µM 52% | [9]; at 1.2 µM 57% | [9]; at 3.7 µM 31% | [9]; at 11.0 µM 29% | [9]; at 33.0 µM 27% | [9]; at 100.0 µM 42% | [10]; [18] 22% | [11]; at 1.2 µM 69% | [11]; at 3.7 µM 59% | [11]; at 11.0 µM 31% | [11]; at 33.0 µM 7% | [11]; at 100.0 µM 8% | [12]; at 1.2 µM 64% | [12]; at 3.7 µM 31% | [12]; at 11.0 µM 26% | [12]; at 33.0 µM 34% | [12]; at 100.0 µM 31% | [13]; at 1.2 µM 63% | [13]; at 3.7 µM 30% | [13]; at 11.0 µM 30% | [13]; at 33.0 µM 34% | [14]; at 3.7 µM 47% | [14]; at 11.0 µM 39% | [14]; at 33.0 µM 54% | [14]; at 100.0 µM 50% | [16]; at 3.7 µM 67% | [16]; at 11.0 µM 67% | [16]; at 33.0 µM 50%

CC(C)c1ccccc1NC(=O)/C(Cl)=C(\Cl)C(=O)O
active: [1]; at 100.0 µM 99% | [3]; at 100.0 µM 99% | [4]; at 100.0 µM 94% | [5]; [18] 82% | [5]; at 100.0 µM 98% | [6]; at 100.0 µM 99% | [7]; at 100.0 µM 93% | [9]; at 100.0 µM 82% | [11]; [18] 77% | [11]; at 100.0 µM 97% | [12]; at 100.0 µM 88% | [14]; at 100.0 µM 96% | [16]; at 100.0 µM 98%
inactive: [1]; at 1.2 µM 0% | [1]; at 3.7 µM 1% | [1]; at 11.0 µM 0% | [1]; at 33.0 µM 5% | [2]; at 1.2 µM -1% | [2]; at 3.7 µM -1% | [2]; at 11.0 µM -1% | [2]; at 33.0 µM 1% | [2]; at 100.0 µM 59% | [3]; at 1.2 µM 2% | [3]; at 3.7 µM 4% | [3]; at 11.0 µM 7% | [3]; at 33.0 µM 21% | [4]; at 1.2 µM 1% | [4]; at 3.7 µM 3% | [4]; at 11.0 µM 5% | [4]; at 33.0 µM 8% | [5]; at 1.2 µM 0% | [5]; at 3.7 µM 0% | [5]; [17] 0% | [5]; at 11.0 µM -2% | [5]; at 33.0 µM 11% | [5]; at 50.0 µM 30.1% | [6]; at 1.2 µM 1% | [6]; at 3.7 µM 0% | [6]; [17] 26% | [6]; at 11.0 µM 1% | [6]; at 33.0 µM 7% | [6]; [18] 27% | [6]; at 50.0 µM 6.85% | [7]; at 1.2 µM 2% | [7]; at 3.7 µM 2% | [7]; at 11.0 µM 4% | [7]; at 33.0 µM 6% | [8]; [17] -12% | [8]; [18] 16% | [8]; at 50.0 µM 2.4% | [9]; at 1.2 µM 1% | [9]; at 3.7 µM 6% | [9]; at 11.0 µM 5% | [9]; at 33.0 µM 2% | [10]; [17] 13% | [10]; [18] 63% | [10]; at 50.0 µM 51.6% | [11]; at 1.2 µM 0% | [11]; at 3.7 µM 1% | [11]; [17] 9% | [11]; at 11.0 µM 5% | [11]; at 33.0 µM 7% | [11]; at 50.0 µM 8.1% | [12]; at 1.2 µM 1% | [12]; at 3.7 µM 0% | [12]; at 11.0 µM 0% | [12]; at 33.0 µM 4% | [13]; at 1.2 µM -1% | [13]; at 3.7 µM 1% | [13]; at 11.0 µM 2% | [13]; at 33.0 µM 4% | [13]; at 100.0 µM 66% | [14]; at 1.2 µM 2% | [14]; at 3.7 µM 4% | [14]; at 11.0 µM 5% | [14]; at 33.0 µM 12% | [15]; [17] 21% | [15]; [18] 28% | [15]; at 50.0 µM 11.9% | [16]; at 1.2 µM 0% | [16]; at 3.7 µM 0% | [16]; at 11.0 µM 1% | [16]; at 33.0 µM 8%

O=C1C=CC(=Nc2ccc3c(c2)Cc2cc(NC(=O)C(F)(F)F)ccc2-3)O1
active: [1]; at 100.0 µM 97% | [2]; at 100.0 µM 95% | [3]; at 11.0 µM 81% | [3]; at 33.0 µM 91% | [3]; at 100.0 µM 98% | [4]; at 100.0 µM 96% | [5]; [18] 96% | [5]; at 50.0 µM 82.4% | [5]; at 100.0 µM 97%
inactive: [1]; at 1.2 µM 4% | [1]; at 3.7 µM 8% | [1]; at 11.0 µM 21% | [1]; at 33.0 µM 33% | [2]; at 1.2 µM 3% | [2]; at 3.7 µM 4% | [2]; at 11.0 µM 11% | [2]; at 33.0 µM 20% | [3]; at 1.2 µM 8% | [3]; at 3.7 µM 40% | [4]; at 1.2 µM 1% | [4]; at 3.7 µM 5% | [4]; at 11.0 µM 12% | [4]; at 33.0 µM 36% | [5]; at 1.2 µM 2% | [5]; at 3.7 µM 7% | [5]; [17] 44% | [5]; at 11.0 µM 20% | [5]; at 33.0 µM 55% | [6]; at 1.2 µM 5% | [6]; at 3.7 µM 14%
